Inconclusive results are not listed. Where a call stands in place of a potency, no number is given. The source made the active and inactive calls. Calls follow the shape of the dose curve; as a rule, active = well fitted cell-killing curve with a large enough effect; inconclusive = small, poorly fitted or top-dose-only effect; inactive = flat fitted curve, though single readings scatter.
test: Cell Viability - LYMP2-022 (AID 987); conditions: LYMP2-022 lymphoblastoid cell viability; series mostly up to 92.2 µM; also: nearly all actives have a fitted effect of over 55% in size
Description: NIH Chemical Genomics Center [NCGC]
NIH Molecular Libraries Screening Centers Network [MLSCN]
National Institutes of Environmental Health Sciences [NIEHS]
National Toxicology Program [NTP]
We have developed a 1536-well cell-based assay for quantitative high throughput screening (qHTS) against a number of cell lines to determine in vitro cytotoxicity of small molecules. This particular assay uses a human lymphoblastoid cell line (LYMP2-022) purchased from Coriell Institute for Medical Research.
NCGC Assay Protocol Summary:
The CellTiter-Glo luminescent cell viability assay (Promega) is a homogeneous method to measure the number of viable cells in culture. The end point readout of this assay is based on quantitation of intracellular ATP, an indicator of metabolic activity, using the luciferase reaction. Luciferase catalyzes the oxidation of beetle Luciferin to oxyluciferin and light in the presence of ATP. The luminescent signal is proportional to amount of ATP present.
Using the CellTiter-Glo luminescent cell viability assay, the amount of cellular ATP was measured in the lymphoblastoid cell line with complete culture medium following compound treatment for 24 hours. The assay was performed in opaque white Kalypsys 1536-well plates. In the screen, tetraoctylammonium bromide was used as positive control. Library compounds were measured for their ability to cause acute toxicity in the cell line, as reflected by a decrease in intracellular ATP levels, in a concentration-dependent manner. […] AC50 values were determined from concentration-response data modeled with the standard Hill equation.
qHTS protocol for CellTiter Glo lymphoblastoid cellular assay
[Step] [Parameter] [Value] [Description]
1. Reagent; 5 uL; 2500 lymphoblastoid cells/well
2. Time; 5 hr; 37 C incubation
4. Controls; 23 nL; Tetraoctylammonium bromide 6.4pM to 92 uM
5. Time; 24 hr; 37 C incubation
6. Reagent; 5 uL; CellTiter Glo reagent
7. Time; 30 min; Room Temperature
8. Detection; Luminescence; Viewlux plate reader
Keywords: cell viability, cytotoxicity, lymphoblastoid cell line, luminescence, NTPHTS, NTPHTS_NCGC, NIEHS, DSSTox, MLSMR, MLSCN, NIH Roadmap, qHTS, NCGC
Potency is read from the fitted curve at half-maximal effect.

Compound	Potency
COc1ccc(N)cc1	inactive
ClCBr	inactive
C=CC(=C)C	inactive
CCCC(=O)Cl	inactive
C=CC(N)=O	inactive
Nc1ccccc1Cl	inactive
Cc1cccc([N+](=O)[O-])c1	inactive
O=NN(CCO)CCO	inactive
c1ccc(-c2ccccc2)cc1	inactive
CN=C=S	inactive
ClC1=C(Cl)C2(Cl)C3C4CC(C5OC45)C3C1(Cl)C2(Cl)Cl (stereo not given)	39.8 µM (active)
CCC[CH2][Sn]([Cl])([Cl])[Cl]	inactive
Cc1ccc(O)c(C)c1	inactive
Cc1ccc2ccccc2c1	inactive
CCCSC(=O)Cl	inactive
CCCCCCCC(=O)Cl	inactive
ClC(Cl)(Cl)c1ccccc1	inactive
OCC1CO1 (stereo not given)	inactive
c1ccc(OP(Oc2ccccc2)Oc2ccccc2)cc1	inactive
S=C=Nc1cccc2ccccc12	inactive

Compound	Potency
O=C1C(Cl)=C(Cl)C(=O)C(Cl)=C1Cl	15.8 µM (active)
COc1ccc(C=O)cc1OC	inactive
CC(C)(OO)c1ccccc1	39.8 µM (active)
CCN(CC)c1ccccc1	inactive
Cc1ccccc1N	inactive
Cc1cccc(C#N)c1	inactive
CC(C)(c1ccccc1)c1ccc(O)cc1	inactive
O=C=NC1CCCCC1	inactive
C=C(Cl)Cl	inactive
C=CCOC(C)=O	inactive
O=C(Cl)C(Cl)(Cl)Cl	inactive
COC1=CC(=O)OC(CCc2ccccc2)C1 (stereo not given)	inactive
O=[N+]([O-])c1ccc(Cl)c(Cl)c1	inactive
C[N+](C)(C)Cc1ccccc1	inactive
C[C@]12CC[C@H]3[C@@H](CCC4=CC(=O)CC[C@@]43C)[C@@H]1CC[C@@H]2O	inactive
CCNc1nc(Cl)nc(NC(C)C)n1	inactive
COP(=S)(OC)Oc1ccc([N+](=O)[O-])cc1	inactive
C=CC1CC=CCC1 (stereo not given)	inactive
C=CCc1ccc2c(c1)OCO2	inactive
OCC(Br)CBr (stereo not given)	inactive
